According to PubChem BioAssay AID777 (Sanford-Burnham Center for Chemical Genomics, 2007):
The campaign covered roughly 96,000 compounds. About 19,000 (20%) were called active. These entries were drawn from the full list. A number with no mark means an inactive call.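 The calls were made as follows: active = blocking of liver enzyme CYP2C9 beyond about 50% at 5 µM (limit read from the data); inactive = the rest.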

molecular target: Cytochrome P450 2C9 (Homo sapiens) (UniProt P11712); experiment: blockers of cytochrome P450 2C9 activity – biochemical, luminescence, ADME assay, primary screen (AID 777); conditions: CYP2C9 Supersomes, luciferin-H conversion, at 5 µM, stronger effect = higher value
Sequence (P11712 whole entry, looked up): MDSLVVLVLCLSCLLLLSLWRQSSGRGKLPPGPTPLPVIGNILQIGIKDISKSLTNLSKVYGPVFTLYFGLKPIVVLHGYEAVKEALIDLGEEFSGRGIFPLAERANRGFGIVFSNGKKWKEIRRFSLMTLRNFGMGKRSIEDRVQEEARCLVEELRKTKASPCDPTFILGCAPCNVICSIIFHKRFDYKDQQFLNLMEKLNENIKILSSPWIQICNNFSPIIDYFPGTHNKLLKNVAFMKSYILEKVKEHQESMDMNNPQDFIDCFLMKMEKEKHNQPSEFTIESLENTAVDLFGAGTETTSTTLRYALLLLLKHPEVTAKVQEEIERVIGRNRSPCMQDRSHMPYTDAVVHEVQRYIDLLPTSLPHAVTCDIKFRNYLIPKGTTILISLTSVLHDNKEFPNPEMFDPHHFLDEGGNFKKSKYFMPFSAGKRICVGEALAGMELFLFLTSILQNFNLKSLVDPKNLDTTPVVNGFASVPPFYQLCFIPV

Row | Compound | inhibition
1 | Cc1nn(Cc2ccccc2)c(Cl)c1C(=O)OC1CCOC1=O (stereo unspecified) | 5.7%
2 | O=C(Nc1cccc(-c2nc3ncccc3o2)c1)c1ccco1 | -2.1%
3 | O=C(Nc1nncs1)c1ccccc1NS(=O)(=O)c1cccs1 | 76.4% (active)
4 | CN1CCN(C(=O)C2C3C=CC(C3)C2C(=O)O)CC1 (stereo unspecified) | -9.2%
5 | O=c1c2ccccc2nc2n1C(CSc1ccc(F)cc1)CN2 (stereo unspecified) | 1.1%
6 | Cc1ccc(S(=O)(=O)c2c(COC(=O)c3cccc(Cl)c3)c(-c3ccccc3)nn2C)cc1 | 49.8%
7 | CCN(CC)C(=O)CC1(c2ccccc2OC)CCOC(C(C)C)C1 (stereo unspecified) | 17%
8 | CCOC(=O)c1cc2occc2n1CC(=O)NC1CCC(C)CC1 (stereo unspecified) | 22%
9 | CC(=O)c1cccc(NC(=O)N2CCCC2C(=O)NCCc2ccccc2)c1 (stereo unspecified) | -8.8%
10 | O=C(CCSCCc1ccccn1)Nc1nccs1 | 81% (active)
11 | COc1ccc(-c2cc(C(F)(F)F)n3nc(C(=O)N4CCOCC4)c(Cl)c3n2)cc1 | 0.7%
12 | O=C(Cc1ccc2c(c1)CCCC2)Nc1ccccc1Cl | 13.7%
13 | O=C(Nc1ccccc1)N1CCN(Cc2ccccc2)CC1 | 14.6%
14 | O=C(NCCc1ccco1)c1nn(Cc2ccccc2)c(=O)c2ccccc12 | 7.4%
15 | COc1ccc(C2OC(=O)CC2C(=O)NC(C)C)cc1 (stereo unspecified) | 3.6%
16 | O=C(CN1CCN(c2ccc(Cl)cc2)CC1)N1CCCC1 | 57.4% (active)
17 | O=c1c([N+](=O)[O-])cc(C(F)(F)F)cn1Cc1cccc(Cl)c1 | 23.9%
18 | Cn1c(SCC(=O)C(C)(C)C)nnc1-c1ccccn1 | -0.6%
19 | O=C(CSCc1ccc(Cl)cc1)N1CCCCC1 | -83.2%
20 | COc1ccc(CN2CC(C(=O)NCCN3CCN(c4ccccc4F)CC3)CC2=O)cc1 (stereo unspecified) | -10.3%
21 | CCOc1ccc(CCNC(=O)C(CC)n2nc(C)n3c(cc4sccc43)c2=O)cc1OCC (stereo unspecified) | 51.6% (active)
22 | O=C(Cn1cc(-c2nnnn2-c2ccc(Cl)cc2)c(=O)c2ccccc21)c1ccccc1 | -11.4%
23 | O=C(Nc1ccc2sc3ccccc3c(=O)c2c1)c1ccccc1Cl | -9%
24 | Clc1ccc(COn2c(-c3ccc(Cl)cc3Cl)nc3ncccc32)cc1 | 97.1% (active)
25 | CCNC(=O)N1CCNC(=O)C1CC(=O)Nc1ccc(C(=O)OCC)cc1 (stereo unspecified) | 1.1%
26 | CCCc1ccc(OCc2ccc(C(=O)N/N=C/c3cccc([N+](=O)[O-])c3)o2)c(OC)c1 | -10.7%

Row | Compound | inhibition
27 | O=C(O)c1cccnc1NC1CCCC1 | 4.1%
28 | CCOC(=O)C1CCCN(Cc2nc(N)nc(Nc3ccc(C)cc3)n2)C1 (stereo unspecified) | 13.1%
29 | O=C(CSc1nnc(-c2ccc(NS(=O)(=O)c3ccccc3)cc2)o1)NCC1CCCO1 (stereo unspecified) | 92.2% (active)
30 | CCNC(=S)N1CCN(C(=O)c2ccco2)CC1 | 1.2%
31 | Cc1ccnc(SCCn2c(Br)nc3c2c(=O)[nH]c(=O)n3C)n1 | -6.9%
32 | COc1ccc(S(=O)(=O)Nc2ccc3c(c2)OCO3)cc1Cl | 75.9% (active)
33 | CCOc1[nH]n(-c2ccc(Cl)cc2)c(=O)c1C=Nc1ccc(O)cc1 | 37%
34 | CC1CCN(C(=O)CN(c2ccc(Oc3ccccc3)cc2)S(C)(=O)=O)CC1 | 50.7% (active)
35 | CCOC(=O)c1cc2c(ccn2C)n1CC(=O)N1CCC(C)CC1 | 29.1%
36 | CCCC(=O)Nc1nnc(CC(=O)OCC)s1 | -12.8%
37 | COc1ccc(-c2nc(-c3ccccc3)no2)c(OC)c1 | -7%
38 | O=P(c1ccc2c(c1)OCCO2)(N1CCOCC1)N1CCOCC1 | 24.8%
39 | Cc1cc(C)cc(N(CC(=O)NCC2CCCO2)S(=O)(=O)c2c(C)noc2C)c1 (stereo unspecified) | 64.1% (active)
40 | Cc1ccc(C(=O)N/C(=C/C=C/c2ccccc2)C(=O)NCc2ccco2)cc1 | 36%
41 | Cc1ccc2cccc(O)c2[n+]1[O-] | 11.3%
42 | Oc1ccc(/C=N/NC2=NCCCCC2)c(O)c1 | -17.7%
43 | CCCCN1C(=O)/C(=C2/C=CC=CN2C)SC1=S | -5%
44 | Cn1cc(S(=O)(=O)N2CCC(Cc3ccccc3)CC2)c(=O)n(C)c1=O | 23.7%
45 | OC(COc1ccccc1)Cn1cc(Br)cn1 (stereo unspecified) | 18.3%
46 | CCCCNC(=O)C1CCCNC1=O (stereo unspecified) | -10.4%
47 | CCC1(C)Cc2c(sc3nnn(CC(=O)Nc4ccc(Cl)cc4)c(=O)c23)CO1 (stereo unspecified) | 49.3%
48 | Cc1[nH]c(=O)c(C(=O)/C=C/c2ccccc2)c2c1CCCC2 | -14.6%
49 | Cc1cccn2c(=O)c(/C=C(\C#N)S(=O)(=O)c3ccc(Cl)cc3)c(N3CCC(C(N)=O)CC3)nc12 | 96.9% (active)
50 | C=CCN(C(=O)Cn1ncc2c1-c1cc(C)ccc1OC2)c1ccccc1 | 38.4%
51 | CCCC(=O)C1=C(N(C)c2ccccc2)CC(C)(C)C(C(=O)OC)C1=O (stereo unspecified) | 13.7%
52 | CN(C)c1ccc(CNC23CN4CN(CN(C4)C2)C3)cc1 | -4.7%

Row | Compound | inhibition
53 | CCOC(=O)Cc1csc(NC(NC(=O)OCC)(C(F)(F)F)C(F)(F)F)n1 | 22.3%
54 | COc1cc(OC)c(C(=O)NC2CCCCCC2)cc1OC | 34.4%
55 | CCOC(=O)Cn1c(N)c(C(=O)OC)sc1=S | 57.8% (active)
56 | COc1ccc(C(F)(F)F)cc1N/C=C\c1nnnn1-c1ccc(C)cc1 | 44.6%
57 | CCOc1ccc(-c2nnn(CC(=O)N3CCN(c4ccc(OC)cc4)CC3)n2)cc1OCC | 1.7%
58 | COC(=O)c1ccc(OCC(=O)NC(C)(C)C)cc1 | 14.1%
59 | CCC(C(=O)NC1CCCC1)N(C(=O)c1snc(C(N)=O)c1N)c1ccc2c(c1)OCCO2 (stereo unspecified) | 14.7%
60 | O=c1cc(CN2CCN(c3cccc(Cl)c3)CC2)c2cc3c(cc2o1)CCCC3 | 58.6% (active)
61 | COc1ccc(CNC(=O)c2cc3c(=O)n4ccccc4nc3n(CC3CCCO3)c2=N)cc1 (stereo unspecified) | 9.5%
62 | CCOC(=O)C1CCCN(C(=O)C2CCN(c3nnc(-n4cccc4)s3)CC2)C1 (stereo unspecified) | 25.6%
63 | O=C(C1CC1)N1CCN=C1SCc1ccc(Cl)cc1 | 21.3%
64 | Fc1ccc(CSc2nnc(-c3cc4c(s3)-c3ccccc3CC4)o2)cc1 | 52.4% (active)
65 | Cc1c(NC(=O)c2cc(-c3ccc(Cl)s3)nc3ccccc23)c(=O)n(-c2ccccc2)n1C | 29.3%
66 | Cc1ccc(-c2csc(NC(=O)c3cccs3)n2)cc1 | 3.3%
67 | C#CCN1C(=O)C(O)(CC(=O)c2cc(OC)ccc2OC)c2ccccc21 (stereo unspecified) | 30.3%
68 | O=C(Nc1cccc2ncccc12)c1ccc(-c2ccc(Cl)cc2Cl)o1 | 5.6%
69 | NC(=NC(=O)c1ccccc1)N1CCOCC1 | 4.1%
70 | CCOC(=O)Nc1ccc(S(=O)(=O)N(C)C(C)C)cc1 | 32%
71 | COc1ccc(C(=O)CN(C(=O)c2ccc(Cl)cc2)N2C(=O)c3ccccc3C2=O)cc1 | 49.5%
72 | Cc1cc(NC(=O)COC(=O)c2ccc(F)c(S(=O)(=O)N3CCOCC3)c2)no1 | -0.2%
73 | Cc1nc(C)c(C(=O)N(c2ccc(C)c(C)c2)C(C(=O)NCc2ccco2)c2ccccc2)s1 (stereo unspecified) | 46.6%
74 | O=C1CSC(c2cccc(F)c2)N1c1ccccc1F (stereo unspecified) | 3%
75 | C=C(C)Cn1c(SCC(=O)NCc2ccco2)nc2sc3c(c2c1=O)CCC3 | 34.6%
76 | O=S(=O)(NCC1CCCO1)c1ccc2ccccc2c1 (stereo unspecified) | -199%
77 | CC(Oc1ccc(Cl)cc1)C(=O)OCC(=O)Nc1ncc(Cl)cc1Cl (stereo unspecified) | -20.7%
78 | CC(C)CCNc1nc(N2CCCC2)c2c(c1C#N)CCN(C)C2 | 69.7% (active)

Row | Compound | inhibition
79 | COc1ccc(NC(=O)c2cccc(NC(=O)c3ccco3)c2)c(OC)c1 | -50.5%
80 | Cn1c(SCC(=O)Nc2cccc(O)c2)nnc1-c1ccc(S(=O)(=O)N2CCOCC2)cc1 | 7.5%
81 | COc1cccc(OCc2cc(/C=N/NC(=O)c3nc(Cl)c(Cl)c(N)c3Cl)ccc2OC)c1 | 84% (active)
82 | O=C(CN1CCOCC1)Nc1ccccc1 | 11.4%
83 | O=S1(=O)C=C(SCCN2CCCC2)c2ccccc21 | 14%
84 | O=C(Nc1ccc2c(c1)OCCO2)C(c1ccc(F)cc1)N1CCCCC1 (stereo unspecified) | 67.1% (active)
85 | CC(=O)Nc1cccc(Oc2cc(C#N)c(C#N)cc2N2CCOCC2)c1 | 61.5% (active)
86 | O=C(Nc1ccccc1)c1ccc2c(c1)OCO2 | 9.7%
87 | Cc1ccccc1OC/C(O)=C(\C#N)c1nc2ccccc2[nH]1 | 45.5%
88 | Cc1ccc(C2CC(c3cccc(C)c3)n3nc(N)nc3N2)cc1 (stereo unspecified) | 11.1%
89 | Cc1noc(C)c1C(=O)N(CC(=O)NC1CCCC1)Cc1ccccc1F | 26.2%
90 | C=CCSC1=C(C#N)C(c2cc(Br)c(O)c(OC)c2)CC(=O)N1 (stereo unspecified) | 39.1%
91 | Cc1cc(Cl)c(S(=O)(=O)NCC2CCCO2)cc1OCC(N)=O (stereo unspecified) | -10.7%
92 | Cc1cc(=O)oc2cc(OCC3CC(c4ccccc4Cl)=NO3)ccc12 (stereo unspecified) | 65.7% (active)
93 | Cc1cc(C)c2nc(NC(=O)C3CCCO3)sc2c1 (stereo unspecified) | 28.3%
94 | Cc1ccc(-c2nnc(C)c(N3CC(C)OC(C)C3)n2)cc1 (stereo unspecified) | 17.3%
95 | Fc1ccc(CNc2nc3ccccc3n3nnnc23)cc1 | 11.6%
96 | CCn1nc(NC(=O)c2ccco2)c2cc3ccc(C)cc3nc21 | 19.8%
97 | C=CCOc1ccc(/C=N/n2cncn2)cc1OC | 57.5% (active)
98 | Nc1nc(Br)c2ccccc2c1-c1ccc(F)cc1 | 2.2%
99 | COc1ccc(/C(N)=N/OC(=O)Oc2ccccc2)cc1 | 21.5%
100 | O=c1[nH]c(CCl)nc2cc(-c3ccc(Cl)cc3)sc12 | 17.9%
101 | CCOc1cc2[nH]c(=S)n(CCN3CCCCC3C)c(=O)c2cc1OCC (stereo unspecified) | 17.7%
